# Screening results (PubChem BioAssay)
# In the library only some 3.2% were active in any assay of this set; here they are far more common.
# DYRK1A inh: rat Dyrk1A kinase inhibitors, primary screen, biochemical, single point, plate reader | ADP-Glo luminescence, NFATc1 peptide | inhibition, % at 12.5 µM | 310,000 tested, 0.43% active; in the data active = inhibition above about 50%;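 note: plate controls were vehicle with enzyme for no effect and no enzyme for full effect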
# CDK5 inh: inhibitors of human CDK5/p35 kinase, primary screen, biochemical, single concentration. Recombinant CDK5/p35, ADP-Glo luminescence, 60 min. inhibition, % at 10 µM. 330,000 tested, 0.01% active;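 active = highest replicate inhibition of at least 50% and at least 75% of replicates reaching 50%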;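 note: plate controls were DMSO neutral control for no effect and GW8510 at 10 µM for full effect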
# SMARCA2 act: SMARCA2 (BRM) function activators, primary screen, cell-based, luminescence, high throughput; 370,000 tested, 1% active; MG213 cells, MMTV-luciferase reporter, dexamethasone, overnight; AID 652017, 2013; activation, % at 9.1 µM; in the data active = activation above about 7.8%;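 note: 0% = vehicle wells and 100% = reference activator wells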
# Rtt109 Vps75: inhibitors of C. albicans Rtt109/Vps75 HAT, primary screen, biochemical, ThioGlo CoA-SH fluorescence, plate reader. purified Rtt109/Vps75, 4 h. inhibition, % at 34.9 µM. 330,000 tested, 0.16% active. AID 540336, 2011;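 active = inhibition of at least 50% in every replicate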
# esBAF inh: Bmi1 luciferase reporter increase in mESCs, primary screen, esBAF inhibitor project, mouse ES cells, Bmi1 luciferase knock-in, single point; reporter increase, % at 12.5 µM; 24 h; 100% = twice the neutral-well signal; 350,000 tested, 2% active; in the data active = activation above about 40%;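 note: 0% = median of the plate's neutral control wells and 100% = double that signal; a rise in the Bmi1 reporter signal indicates esBAF inhibition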
# dFosB activator: activators of delta FosB homodimer, primary screen, biochemical, fluorescence polarization, TAMRA-CDK5 oligo, single point. Protein FosB (Mus musculus), P13346. purified delta FosB; percent of positive-control signal above neutral wells. activation, % at 25 µM. 340,000 tested, 0.99% active;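 active = mean activation above about 17%, with every replicate also reaching it, limit read from the data, passing the limit was not always enough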
# Target sequence (P13346 whole entry, looked up): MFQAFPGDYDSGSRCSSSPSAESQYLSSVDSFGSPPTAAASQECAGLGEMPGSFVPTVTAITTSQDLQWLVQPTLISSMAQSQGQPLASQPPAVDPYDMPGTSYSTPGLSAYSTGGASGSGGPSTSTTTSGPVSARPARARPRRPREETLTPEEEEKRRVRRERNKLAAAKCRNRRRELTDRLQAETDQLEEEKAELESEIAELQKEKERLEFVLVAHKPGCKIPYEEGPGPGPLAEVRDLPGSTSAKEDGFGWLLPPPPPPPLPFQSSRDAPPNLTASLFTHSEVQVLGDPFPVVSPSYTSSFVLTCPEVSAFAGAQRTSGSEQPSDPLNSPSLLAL
# The depositor's hits bear a star; ? = inconclusive; nt = no result given; + = active, no number.
SMILES,DYRK1A inh,CDK5 inh,SMARCA2 act,Rtt109 Vps75,esBAF inh,dFosB activator
CCOC(=O)c1cccc(NC(=O)c2ccc(NC(=O)c3ccco3)cc2)c1,-2,-3,-1,1,-3,16*
Cc1ccc(C(=O)NCCn2ccc3ccccc32)cc1[N+](=O)[O-],1,-3,-1,-2,nt,-11
O=C(Nc1cccc(-c2cn3c(n2)SCC3)c1)c1ccc2c(c1)OCO2,nt,0,0,6,49*,-1
Nc1c(C(=O)O)cnc2c(-c3ccc(Cl)cc3)cnn12,40,3,3,1,47*,3
Cc1ccc(OCCN(C)C(=O)c2cc(COc3ccc(F)cc3F)on2)cc1,-3,1,0,37,9,-8
CC(=O)Nc1ccc(NC(=O)C2CCCCC2C(=O)O)cc1 (stereo unspecified),1,1,-2,8,nt,-3
Cc1cc(NO)nc(-c2ccc(Br)cc2)n1,3,0,6,2,51*,2
COc1ccc(/C=N/n2c(=O)[nH]c3c([nH]c4ccc(F)cc43)c2=O)cc1CN1CCCCC1,1,0,4,13,-6,31*
O=C(C[C@@H]1CC[C@H](NC(=O)C2CCC2)[C@@H](CO)O1)NCc1ccccc1Cl,nt,nt,nt,nt,1,nt
Cc1c(/C(O)=C2/C(=O)C(=O)N(CCN3CCOCC3)C2c2cccs2)cnn1-c1ccccc1 (stereo unspecified),-5,-2,-1,15,-11,4
N#Cc1ccccc1OCc1nnc(-c2ccccc2Br)o1,8,0,2,-7,55*,-2
Cc1ccc2nc(NC(=O)c3ccco3)sc2c1,46,0,1,-1,nt,-24
c1ccc2c(Cn3nnc4ccccc43)cccc2c1,8,1,-2,4,-5,-11
C/C(=C\C(=O)c1ccc(C)o1)Nc1ccc2c(c1)OCO2,6,1,1,-9,66*,-7
O=C(Nc1ccc(-c2nc3cc(Cl)ccc3c(=O)o2)cc1)c1ccco1,-6,1,2,-5,nt,-1
CCCCCCCNC(=O)C1(CC2CC(c3ccccc3)=NO2)CCN(C(=O)OC(C)(C)C)CC1 (stereo unspecified),7,1,2,14,62*,-17
C[C@H](CO)N1C[C@H](C)[C@@H](CN(C)S(=O)(=O)c2ccc(F)cc2)OCCCC[C@H](C)Oc2ccc(NS(=O)(=O)c3ccccc3)cc2C1=O,nt,nt,nt,nt,-7,nt
Cc1cc(NCc2ccccn2)n2ncc(-c3ccccc3)c2n1,7,-1,-3,-5,51*,-10
Cc1ccc(NC(=O)/C(C#N)=C/c2cn(CC(=O)NCc3ccco3)c3ccccc23)cc1C,1,-1,-6,-3,nt,60*
Cc1cccc(C(=O)Nc2sc(-c3ccccc3)cc2C(=O)O)c1,7,-5,7,8,68*,-9
O=C(Nc1ccc2c(c1)CCC2)Nc1ccc2c(c1)OCO2,2,-2,5,0,53*,1
O=C1CC(Sc2cccs2)C(=O)N1c1ccccc1 (stereo unspecified),11,1,0,2,-12,1
Cc1cc(C2=NNC(=NC3CC3)SC2)c(C)n1-c1ccccc1,7,0,-7,-1,nt,-6
C[C@@H]1CCCCO[C@@H](CN(C)C(=O)NC2CCCCC2)[C@H](C)CN([C@@H](C)CO)C(=O)c2cc(NC(=O)CCCN(C)C)ccc2O1,nt,nt,nt,nt,13,nt
COc1ccc(/C=N/Nc2ccc(C(=O)O)cc2)c(OC)c1OC,4,0,2,1,91*,4
Cc1ccc(NC(=O)c2oc3ccccc3c2C)nc1,nt,1,2,4,nt,-15
COc1cc(C)ccc1OCc1cc(C(=O)N2CCCCCCC2)no1,nt,0,2,-1,55*,-15
COc1ccc(C(O)c2nc(-c3ccc(N(C)C)cc3)cs2)cc1 (stereo unspecified),nt,nt,-1,nt,?,nt
c1ccc(-c2csc(-c3ccncc3)n2)cc1,1,0,-2,-5,27,1
